Reference: the supplement of paper PMC6607015
Where a name gives a salt, the structure may show the parent alone.

System: A431
Test: LBPA endosome anti-LBPA integrated intensity (sum per cell), Z-score; higher = more LBPA staining
Conditions: compound concentration in added solution (µM; 5 µl added to 20 µl cells): 10; 18 h
Summary of the method: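 HeLa MZ or A431 cells were plated at 3,500 per well in 20 µl over 5 µl of 10 µM compound solution in duplicate 384-well imaging plates and fixed in 4% PFA after 18 h. Staining used the 6C4 anti-LBPA antibody, filipin, propidium iodide and CellTracker green, with four 20× images captured per well. MetaXpress segmentation measured integrated LBPA or filipin intensity per cell, across the whole cell or inside LBPA endosomes, and AcuityXpress normalised these into Z-scores.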

SMILES | LBPA endosome anti-LBPA integrated intensity (z-score)
CCN1CCC[C@H]1CNC(=O)c1c(OC)ccc(Br)c1OC [Remoxipride Hydrochloride] | -0.395
CN(C(=O)C(Cl)Cl)c1ccc(OC(=O)c2ccco2)cc1 [Diloxanide furoate] | -0.565
CCn1cc(C(=O)O)c(=O)c2ccc(C)nc21 [Nalidixic acid sodium salt] | -0.59
O=C1CCc2cc(OCCCCc3nnnn3C3CCCCC3)ccc2N1 [Cilostazol] | -0.386
CNC(=C[N+](=O)[O-])NCCSCc1ccc(CN(C)C)o1 [Ranitidine hydrochloride] | -0.424
CCc1cccc2c3c([nH]c12)C(CC)(CC(=O)O)OCC3 (centres undefined) [Etodolac] | -0.65
Nc1c2c(nc3ccccc13)CCCC2 [Tacrine hydrochloride] | 0.535
CNNCc1ccc(C(=O)NC(C)C)cc1 [Procarbazine hydrochloride] | -0.593
COCCOC(=O)C1=C(C)NC(C)=C(C(=O)OC(C)C)C1c1cccc([N+](=O)[O-])c1 (centres undefined) [Nimodipine] | -0.345
NC[C@@H]1O[C@@H](O[C@H]2[C@H](O)[C@@H](O[C@H]3O[C@H](CO)[C@@H](O)[C@H](N)[C@H]3O)[C@H](N)C[C@@H]2N)[C@@H](O)[C@H](O)[C@H]1O [Kanamycin A sulfate] | -0.635
OC[C@H]1O[C@@H](Oc2ccc(O)cc2)[C@H](O)[C@@H](O)[C@@H]1O [Arbutin] | -0.459
CCOC(=O)[C@@](C)(N)Cc1ccc(O)c(O)c1 [Methyldopate hydrochloride] | -0.346
CC1(C)S[C@@H]2[C@H](NC(=O)[C@H](N)c3ccccc3)C(=O)N2[C@H]1C(=O)O [Ampicillin trihydrate] | -0.606
Oc1ncnc2[nH]ncc12 [Allopurinol] | -0.351
CO/N=C(\C(=O)N[C@@H]1C(=O)N2C(C(=O)O)=C(COC(N)=O)CS[C@H]12)c1ccco1 [Cefuroxime sodium salt] | -0.467
OCCN1CCN(CC/C=C2/c3ccccc3Sc3ccc(Cl)cc32)CC1 [Zuclopenthixol hydrochloride] | 3.18
Cn1nnnc1SCC1=C(C(=O)O)N2C(=O)[C@@H](NC(=O)[C@H](O)c3ccccc3)[C@H]2SC1 [Cefamandole sodium salt] | -0.486
CC(N/C(=N\C#N)Nc1ccncc1)C(C)(C)C (centres undefined) [Pinacidil] | -0.477
COc1ccccc1Oc1c(NS(=O)(=O)c2ccc(C(C)(C)C)cc2)nc(-c2ncccn2)nc1OCCO [Bosentan] | -0.54
CC(C)(O/N=C(\C(=O)N[C@@H]1C(=O)N2C(C(=O)[O-])=C(C[n+]3ccccc3)CS[C@H]12)c1csc(N)n1)C(=O)O [Ceftazidime pentahydrate] | -0.536

SMILES | LBPA endosome anti-LBPA integrated intensity (z-score)
Nc1nc2c(ncn2COC(CO)CO)c(=O)[nH]1 [Ganciclovir] | -0.282
CCN(CCCc1ccccc1)CCCc1ccccc1 [Alverine citrate salt] | 2.06
CC(=O)OC(C)C[N+](C)(C)C (centres undefined) [Methacholine chloride] | -0.38
C[C@@H](c1ncncc1F)[C@](O)(Cn1cncn1)c1ccc(F)cc1F [Voriconazole] | -0.526
Nc1nc(F)nc2c1ncn2[C@@H]1O[C@H](CO)[C@@H](O)[C@@H]1O [Fludarabine] | -0.338
Cc1ccc2c(c1)c1c3n2CCNC3CCC1 (centres undefined) [Pirlindole mesylate] | 0.0753
O=C(O[C@@H]1C[C@@H]2C[C@H]3C[C@H](C1)N2CC3=O)c1c[nH]c2ccccc12 [Dolasetron mesilate] | -0.534
COC(=O)C1=C(C)NC(C)=C(C(=O)OCC(C)C)C1c1ccccc1[N+](=O)[O-] (centres undefined) [Nisoldipine] | 0.222
CN(Cc1cnc2nc(N)nc(N)c2n1)c1ccc(C(=O)N[C@@H](CCC(=O)O)C(=O)O)cc1 (racemic) [Amethopterin (R,S)] | -0.376
NS(=O)(=O)c1cc2c(cc1Cl)NC(CC1CCCC1)NS2(=O)=O (centres undefined) [Cyclopenthiazide] | -0.58
NC(=O)c1cc[n+](CC2=C(C(=O)[O-])N3C(=O)[C@@H](NC(=O)[C@@H](c4ccccc4)S(=O)(=O)O)[C@H]3SC2)cc1 [Cefsulodin sodium salt] | -0.471
CS(=O)(=O)c1ccc(C2=C(c3ccccc3)C(=O)OC2)cc1 [Rofecoxib] | -0.672
O=c1oc2ccccc2c(O)c1Cc1c(O)c2ccccc2oc1=O [Dicumarol] | -0.455
O=C(O)c1cc(=O)c2c(OCC(O)COc3cccc4oc(C(=O)O)cc(=O)c34)cccc2o1 [Cromolyn disodium salt] | -0.474
CNCCC(Oc1ccccc1OC)c1ccccc1 (centres undefined) [Nisoxetine hydrochloride] | -0.0713
C#C[C@]1(O)CC[C@H]2[C@@H]3CCC4=Cc5oncc5C[C@]4(C)[C@H]3CC[C@@]21C [Danazol] | -0.455
COc1ccc(-c2cc(=S)ss2)cc1 [Anethole-trithione] | -0.536
CN(C)CCCC1(c2ccc(F)cc2)OCc2cc(C#N)ccc21 (centres undefined) [Citalopram Hydrobromide] | -0.329
Nc1cc(C(Cl)=C(Cl)Cl)c(S(N)(=O)=O)cc1S(N)(=O)=O [Clorsulon] | -0.372
